Reference: PubChem BioAssay AID1159580 (chemical genetic matrix, 2015)
Screen size: about 5,500 compounds; about 2,000 (36%) were called active. Inconclusive results (about 18%) are left out. No stated cut-off is given here; in the data, active means normalized growth mostly below about 0.91 (no sharp cut-off); inconclusive means no clear call, values can overlap the other calls; inactive means mostly above about 0.92. The list shows a part of the results.

Experiment: chemical genetic growth profiling, strain panel (AID 1159580);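 further: tested at 20 µM; growth read once vehicle control cultures reached saturation at 30 °C; 1 = growth at the plate median or of vehicle wells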
Details: S. cerevisiae deletion strains, growth OD
[1] = locus YHR030C, strain SLT2, stronger effect = lower value
[2] = locus YHR079C, strain IRE1, stronger effect = lower value
[3] = locus YJL095W, strain BCK1, stronger effect = lower value
[4] = locus YJR066W, strain TOR1, stronger effect = lower value
[5] = locus YLR113W, strain HOG1, stronger effect = lower value
[6] = locus YNL183C, strain NPR1, stronger effect = lower value
[7] = locus YOR231W, strain MKK1, stronger effect = lower value
[8] = locus YPL256C, strain CLN2, stronger effect = lower value

Measured: normalized growth

CCC(CO)NC(=O)C1C=C2c3cccc4c3c(cn4C)CC2N(C)C1 (stereo unspecified)
inactive: locus YAL013W, strain DEP1, stronger effect = lower value 0.988 | locus YAL040C, strain CLN3, stronger effect = lower value 1.08 | locus YCL061C, strain MRC1 (second series), stronger effect = lower value 0.999 | locus YDR150W, strain NUM1, stronger effect = lower value 1 | locus YDR363W, strain ESC2, stronger effect = lower value 0.972 | locus YER002W, strain NOP16, stronger effect = lower value 0.998 | locus YGR078C, strain PAC10, stronger effect = lower value 1 | locus YGR229C, strain SMI1, stronger effect = lower value 0.999 | locus YMR263W, strain SAP30, stronger effect = lower value 0.994 | locus YMR307W, strain GAS1, stronger effect = lower value 0.962 | locus YNL128W, strain TEP1, stronger effect = lower value 1.02 | locus YNL153C, strain GIM3, stronger effect = lower value 1 | locus YNL175C, strain NOP13, stronger effect = lower value 0.987 | locus YNL197C, strain WHI3, stronger effect = lower value 1.02 | locus YNL224C, strain SQS1, stronger effect = lower value 1 | locus YNL322C, strain KRE1, stronger effect = lower value 0.989 | locus YOR083W, strain WHI5 (second series), stronger effect = lower value 0.988 | locus YPL055C, strain LGE1, stronger effect = lower value 0.997 | locus YPL241C, strain CIN2, stronger effect = lower value 1

Nc1ccc(S(=O)(=O)O)cc1
inactive: [1] 0.992 | [2] 0.987 | [3] 0.998 | [4] 0.966 | [5] 0.976 | [6] 0.939 | [7] 1.01 | [8] 0.97

CC[C@]1(O)CC2CN(CCc3c([nH]c4ccccc34)[C@@](C(=O)OC)(c3cc4c(cc3OC)N(C=O)[C@H]3[C@@](O)(C(=O)OC)[C@H](OC(C)=O)[C@]5(CC)C=CCN6CC[C@]43[C@@H]65)C2)C1 (stereo partly specified)
inactive: locus YAL021C, strain ccr4, stronger effect = lower value 1 | locus YAL026C, strain drs2, stronger effect = lower value 0.984 | locus YAL030W, strain snc1, stronger effect = lower value 0.993 | locus YBL061C, strain skt5, stronger effect = lower value 1 | locus YBR009C, strain hhf1, stronger effect = lower value 0.988 | locus YBR023C, strain chs3, stronger effect = lower value 0.999 | locus YBR171W, strain sec66, stronger effect = lower value 0.978 | locus YBR231C, strain swc5, stronger effect = lower value 1.01 | locus YBR279W, strain paf1, stronger effect = lower value 0.989 | locus YCL011C, strain gbp2, stronger effect = lower value 1.01 | locus YCL016C, strain dcc1, stronger effect = lower value 1.03 | locus YCL061C, strain MRC1, stronger effect = lower value 0.971 | locus YCL069W, strain vba3, stronger effect = lower value 0.968 | locus YCR088W, strain abp1, stronger effect = lower value 0.986 | locus YDL005C, strain med2, stronger effect = lower value 0.985 | locus YDL040C, strain nat1, stronger effect = lower value 0.988 | locus YDR001C, strain nth1, stronger effect = lower value 1 | locus YDR069C, strain doa4, stronger effect = lower value 0.984 | locus YDR137W, strain rgp1, stronger effect = lower value 0.989 | locus YDR159W, strain sac3, stronger effect = lower value 0.994 | locus YDR195W, strain ref2 0.978 | locus YDR297W, strain sur2, stronger effect = lower value 0.982 | locus YDR334W, strain swr1, stronger effect = lower value 0.937 | locus YDR335W, strain msn5, stronger effect = lower value 0.977 | locus YDR392W, strain spt3, stronger effect = lower value 0.987 | locus YEL003W, strain gim4, stronger effect = lower value 0.972 | locus YEL037C, strain rad23, stronger effect = lower value 0.981 | locus YEL061C, strain CIN8 (second series), stronger effect = lower value 0.968 | locus YER015W, strain faa2, stronger effect = lower value 0.997 | locus YER016W, strain bim1, stronger effect = lower value 0.989 | locus YER111C, strain swi4, stronger effect = lower value 0.989 | locus YER155C, strain BEM2 (second series), stronger effect = lower value 0.962 | locus YFR010W, strain ubp6, stronger effect = lower value 0.94 | locus YGL167C, strain pmr1, stronger effect = lower value 0.972 | locus YGL173C, strain kem1, stronger effect = lower value 0.996 | locus YGL227W, strain vid30, stronger effect = lower value 0.985 | locus YGL240W, strain doc1, stronger effect = lower value 0.966 | locus YGL253W, strain hxk2, stronger effect = lower value 1.02 | locus YHR013C, strain ard1, stronger effect = lower value 1 | locus YHR027C, strain rpn1, stronger effect = lower value 0.992 | [1] 0.972 | [2] 0.97 | locus YHR142W, strain chs7, stronger effect = lower value 1.04 | locus YJL092W, strain hpr5, stronger effect = lower value 0.973 | locus YJL095W, strain BCK1 (second series), stronger effect = lower value 0.988 | [3] 0.958 | locus YJL115W, strain asf1, stronger effect = lower value 0.981 | locus YJL129C, strain trk1, stronger effect = lower value 1.01 | locus YJL154C, strain vps35, stronger effect = lower value 0.972 | locus YJL164C, strain tpk1, stronger effect = lower value 0.986 | locus YJL166W, strain qcr8, stronger effect = lower value 0.998 | [4] 0.939 | locus YKL160W, strain elf1, stronger effect = lower value 1.03 | locus YKR026C, strain gcn3, stronger effect = lower value 0.982 | locus YKR091W, strain srl3, stronger effect = lower value 0.999 | locus YLL001W, strain dnm1, stronger effect = lower value 1.01 | locus YLL026W, stronger effect = lower value 0.992 | locus YLL041C, strain sdh2, stronger effect = lower value 0.992 | locus YLR027C, strain aat2, stronger effect = lower value 0.991 | [5] 0.936 | locus YLR221C, strain rsa3, stronger effect = lower value 0.981 | locus YLR258W, strain gsy2, stronger effect = lower value 0.994 | locus YLR262C, strain YPT6 (second series), stronger effect = lower value 0.954 | locus YLR320W, strain mms22, stronger effect = lower value 0.985 | locus YLR342W, strain FKS1, stronger effect = lower value 0.984 | locus YLR357W, strain rsc2, stronger effect = lower value 0.92 | locus YLR370C, strain arc18, stronger effect = lower value 1.01 | locus YLR384C, strain iki3, stronger effect = lower value 1.01 | locus YML120C, strain ndi1, stronger effect = lower value 0.964 | locus YMR058W, strain fet3, stronger effect = lower value 0.982 | locus YMR125W, strain sto1, stronger effect = lower value 0.926 | locus YMR129W, stronger effect = lower value 0.994 | locus YMR205C, strain PFK2, stronger effect = lower value 1.01 | locus YMR231W, strain pep5, stronger effect = lower value 0.986 | locus YNL071W, strain lat1, stronger effect = lower value 0.973 | [6] 0.933 | locus YNL209W, strain ssb2, stronger effect = lower value 1 | locus YNL248C, strain rpa49, stronger effect = lower value 0.991 | locus YNL322C, strain KRE1 (second series), stronger effect = lower value 0.975 | locus YNR049C, strain mso1, stronger effect = lower value 0.975 | locus YOR001W, strain rrp6, stronger effect = lower value 0.945 | locus YOR070C, strain gyp1, stronger effect = lower value 0.999 | locus YOR080W, strain dia2, stronger effect = lower value 0.996 | locus YOR083W, strain WHI5, stronger effect = lower value 1.01 | locus YOR106W, strain vam3, stronger effect = lower value 0.998 | [7] 0.964 | locus YOR265W, strain rbl2, stronger effect = lower value 0.989 | locus YOR270C, strain vph1, stronger effect = lower value 1.04 | locus YOR290C, strain snf2, stronger effect = lower value 1.02 | locus YPL051W, strain arl3, stronger effect = lower value 1.01 | locus YPL078C, strain atp4, stronger effect = lower value 1.04 | locus YPL106C, strain sse1, stronger effect = lower value 0.953 | locus YPL240C, strain hsp82, stronger effect = lower value 0.952 | [8] 1.05
